Test results published in PubChem BioAssay (NCI).
About 79,000 compounds went through this panel and 15% of them were active in at least one assay; those are over-represented in the sample as a whole. Values without a mark were called inactive. Calls of active or inactive are those of the source. Cut-off read from the data, not from the text of the source: active = growth inhibition above about 70%; inactive = the rest.

Assay: NCI Yeast Anticancer Drug Screen. Data for the mgt1 strain (AID 153)
Settings: S. cerevisiae mgt1 mutant growth inhibition, active compounds read high
Method: Growth inhibition of yeast strains with defined genetic alterations is measured as a screen for potential anti-cancer activity. Selected strains with alterations in DNA damage repair or cell cycle control were exposed to compounds and growth inhibition was measured relative to vehicle treated controls. The strain used in this assay is mgt1

Structure (SMILES) | growth inhibition (at 1.2 µM) [%] | growth inhibition (at 3.7 µM) | growth inhibition (at 11.0 µM) | growth inhibition (at 33.0 µM) | growth inhibition (at 100.0 µM)
Oc1[nH]c2ccccc2c1N=NC(=S)N1CCCCC1 | 0 | 1% | 23% | 97% (active) | 99% (active)
N=C1N=Nc2nc(C3(c4nc5n(c4O)C(=N)N=N5)Cc4ccccc4C3=O)c(O)n21 (stereo not given) | 5 | 7% | 22% | 90% (active) | 99% (active)
CC(C)(C)CC(C)(C)c1cc(O)c(O)c(CN2CCCCC2)c1 | -1 | -1% | 0% | 3% | 67%
CCN(CC)CCNc1ccc([N+](=O)[O-])c2nc3ccccc3c(N)c12 | -14 | -18% | -20% | -21% | -15%
NC(=O)C(=O)NNc1ccccc1 | 5 | 10% | 28% | 76% (active) | 97% (active)
O=C1C=C(N2CCN(c3ccccn3)CC2)C(=O)c2c(O)ccc(O)c21 | 5 | 8% | 14% | 20% | 47%
CCOc1ccccc1N=Cc1c2ccccc2cc2ccccc12 | 2 | 75% (active) | 97% (active) | 98% (active) | 98% (active)
COc1cc(/C=C2\CCC/C(=C\c3ccc(O)c(OC)c3)C2=O)ccc1O | 0 | -1% | 1% | 0% | -3%
